Columns and labels:
Format in all cases: functional
Plasmodium falciparum [1] = experiment: GSK_TCMDC: Inhibition of Plasmodium falciparum 3D7 in whole red blood cells, using parasite LDH activity as an index of growth. Test compounds present at 2uM
Plasmodium falciparum [2] = experiment: GSK_TCMDC: Inhibition of Plasmodium falciparum Dd2 in whole red blood cells, using parasite LDH activity as an index of growth. Test compounds present at 2uM
HepG2 = experiment: GSK_TCMDC: Percent inhibition of human HepG2 cell line. Test compounds present at 10uM.

Compound	Inhibition (Plasmodium falciparum [1]) [%]	Inhibition (Plasmodium falciparum [2]) [%]	Inhibition (HepG2) [%]
COc1c(CCNCCCCNCCc2cc(Cl)c3ccccc3c2OC)cc(Cl)c2ccccc12.CS(=O)(=O)O	99	100	99
O=C(NCc1cccnc1)C(c1cc2ccccc2o1)N1CCN(C(c2ccccc2)c2ccccc2)CC1 (stereo unspecified)	95	81	12
COc1c(CN2CCOCC2)cccc1-c1cc2c(-c3ccc(C(=O)O)c(C(C)C)c3)ccnc2[nH]1.O=C(O)C(F)(F)F	98	90	44
C[C@H](Cc1ccc(OCCCCCCOc2ccc(C[C@@H](C)NC[C@H](O)c3cccc(Cl)c3)cc2)cc1)NC[C@H](O)c1cccc(Cl)c1.Cl	99	99	99
CC(C)C[C@H](Nc1ccnc(NCC2CCCCC2)n1)C(=O)NCCc1ccccc1.O=C(O)C(F)(F)F	88	66	10
CCN(C)CCCn1c(N(C)C)nc2cc(-n3cnc4cc(-c5ccc(Cl)cc5)sc4c3=O)ccc21.O=C(O)C(F)(F)F	80	12	83
O=C(Nc1ccc2ccccc2n1)c1ccccc1-c1ccccc1	90	83	14
CS(=O)(=O)NCCCNCc1ccc(-c2cccc(-c3nc4cc(F)ccc4[nH]3)c2)cc1.O=C(O)C(F)(F)F	98	1	15
O=C(NCCNc1noc(-c2sccc2Br)n1)c1ccc(Cl)cc1	93	1	0
CS(=O)(=O)NCCCNCc1ccc(-c2cccc(-c3nc4cc(C(F)(F)F)ccc4[nH]3)c2)cc1.O=C(O)C(F)(F)F	100	83	17
CCNC(=O)NC1CCN(Cc2c(-c3cccs3)nc3ccccc3c2C(=O)N[C@@H](C)C2CCCCC2)CC1	95	96	0
CCOCCCNc1nc2cc(OC)c(OC)cc2c2nc(-c3ccccc3)nn12	96	98	10
CCCc1nc2c(N3CC(NC(=O)/C=C/c4ccccc4)C3)cccc2n1C1CC1	83	68	1
CCC[C@@H]([C@@H](CC1CCCCC1)C(=O)N[C@H](C(=O)Nc1nccs1)C(C)(C)SCCNC(=O)OCc1ccccn1)N(O)C=O	99	96	17
OC(CNCc1cccc(Oc2ccc(Cl)cc2)c1)c1cc(C(F)(F)F)cc(C(F)(F)F)c1 (stereo unspecified)	99	100	0
C=CCOC(=O)N1CCC(CNCc2ccc(-c3cccc(-c4nc5cccc(C)c5[nH]4)c3)cc2)C1.O=C(O)C(F)(F)F (stereo unspecified)	100	99	25
COc1ccc(C(=O)NC2CCN(c3ccnc4cc(Cl)ccc34)C2)cc1.O=C(O)C(F)(F)F (stereo unspecified)	100	100	31
O=C(Nc1ccccc1)N(Cc1cccc(-c2cccc(CNCc3ccc4c(c3)OCO4)c2)c1)C1CCN(Cc2ccccc2)CC1.O=C(O)C(F)(F)F	100	84	96
CCC(C)(C)c1ccc(N2C(N)=NC(N)=NC2(C)C)cc1.Cl	91	4	40

Compound	Inhibition (Plasmodium falciparum [1]) [%]	Inhibition (Plasmodium falciparum [2]) [%]	Inhibition (HepG2) [%]
CCCC/C=C(\Cl)c1ccc(O)c2c1C[C@H]1C[C@H]3[C@H](N(C)C)C(O)=C(C(N)=O)C(=O)[C@@]3(O)C(O)=C1C2=O.Cl	90	98	16
CS(=O)(=O)c1ccc(CCNCc2ccc(-c3ccc(CNC4CCN(Cc5ccccc5)CC4)cc3)nc2)cc1.O=C(O)C(F)(F)F	100	100	32
Cc1onc(-c2ccccc2)c1C(=O)Nc1nc(-c2ccccn2)nc2ccsc12	97	78	23
Cc1cccc2nc(-c3cccc(-c4cccc(NC(=O)Nc5ccc(Cl)c(Cl)c5)c4)c3)[nH]c12	100	96	24
CCC(C)c1ccc(NC(=O)c2ccc(S(=O)(=O)Nc3ccc(OC)c(N4CCN(CC5CC5)CC4)c3)cc2)cc1.O=C(O)C(F)(F)F (stereo unspecified)	94	17	24
Cl.N=c1n(Cc2ccccc2)c2ccccc2n1CC(O)c1ccc(Cl)c(Cl)c1 (stereo unspecified)	95	98	40
CC(=O)N(C)c1ccc(C(=O)Nc2cccc(-c3cccc(-c4nc5cccc(C)c5[nH]4)c3)c2)cc1	89	30	11
COc1cc2ccccc2cc1OCCCN1CCN(CC(c2ccc(F)cc2)N2CCN(C(C)C)CC2)CC1.Cl (stereo unspecified)	100	92	72
CN(Cc1ccc(-c2ccc(C(F)(F)F)cc2)cc1)C(=O)Cn1c(CCc2cccc(F)c2F)cc(=O)c2ccc(OCCCN3CCCCC3)cc21.O=C(O)C(O)C(O)C(=O)O	100	90	79
O=C(O)C(F)(F)F.O=S(=O)(NCCN1CCCC1)c1ccc(-c2ccc(CNCc3ccc(F)cc3)cc2)cc1	94	44	42
Cl.N#Cc1ccc2c(c1)CCN(CCC1CCC(NC(=O)/C=C/c3cnc4ccccc4c3)CC1)CC2 (stereo unspecified)	87	21	22
COc1c(C2CCN(CCCCNC(=O)c3ccc(NC(=O)c4ccc(C#N)cc4)cc3)CC2)ccc2c1CCCC2	97	100	81
Cc1cc(C2CCN(CCCCNC(=O)c3ccc(-c4ccc(C#N)cc4)cc3)CC2)c(C)cc1O	96	96	27
Cc1[nH]c(CNCCCNc2cc(=O)c3ccccc3[nH]2)c(Br)c1Br	91	47	0
COc1ccccc1N1CCN(C(C(=O)NCc2cccc(F)c2)c2ccc(C)cc2)CC1 (stereo unspecified)	94	80	4
N#Cc1ccc(NC(=O)c2ccc(C(=O)NCCCCN3CCC(c4ccc5c(c4OCCOC4CCCCO4)CCCC5)CC3)cc2)cc1 (stereo unspecified)	99	97	72
CCc1ccc(CN2CCC(CNC(=O)c3cc(-c4cccc(F)c4)cs3)C2)cc1.O=C(O)C(F)(F)F (stereo unspecified)	84	4	23
CC(C)Nc1cc(C(=O)N[C@@H](Cc2ccccc2)[C@H](O)CNC(C)(C)c2cccc(C(F)(F)F)c2)cc(N2CCCCS2(=O)=O)c1.O=CO	98	98	9
O=C(NCCCCN1CCC(C(c2ccccc2)c2ccccc2)CC1)c1ccc(NC(=O)c2ccc(Cl)cc2)cc1	100	47	12

Compound	Inhibition (Plasmodium falciparum [1]) [%]	Inhibition (Plasmodium falciparum [2]) [%]	Inhibition (HepG2) [%]
COc1ccccc1N1CCN(C(C(=O)NCc2ccc(C)cc2)c2ccc(C)cc2)CC1 (stereo unspecified)	92	79	12
O=C(C=Cc1ccc(Cl)c(Cl)c1)NCCCCCN1CCC(CCCNS(=O)(=O)c2ccc(Br)cc2)CC1	93	25	74
Cc1nccc2c(NC(=O)N[C@@H]3CCN(c4ncc(C(F)(F)F)cc4Br)C3)cccc12.Cl	96	27	21
COc1ccccc1CNC(=O)c1nn(-c2ccc(Cl)cc2)c(=O)c2ccccc12	100	80	0
CN(C)CCNCc1ncsc1-c1ccc2c(Nc3ccc(F)cc3Cl)ccnc2c1	100	95	0
Oc1ccc(CCNc2nc(N/N=C/C=C/c3ccc(Cl)cc3)nc(N3CCNCC3)n2)cc1	98	52	17
Cc1cc(C2CCN(CCCCNC(=O)c3ccc(-c4ccc(C(F)(F)F)cc4)cc3)CC2)c(C)cc1OCCOC1CCCCO1 (stereo unspecified)	95	5	30
COc1ccc(Nc2ncc3c(-c4cccc(NC(=O)Cc5ccncc5)c4)c[nH]c3n2)cc1OC	99	87	23
Cc1cc(N[C@@H](Cc2ccccc2)C(=O)NCc2cccs2)nc(NCCOc2ccccc2)n1.O=C(O)C(F)(F)F	93	31	2
COc1ccc2c(NN=Cc3ccccc3)ccnc2c1	100	98	18
O=C(N[C@@H](Cc1ccccc1)C(=O)NCCN1CCCCC1)c1ccc(O)c(-c2cccc(C(F)(F)F)c2)c1	92	3	0
CC1CCC2(CC1)NC(N)=NC(=N)N2OCCCCCCCCO (stereo unspecified)	96	87	2
Cc1nc(C)c(-c2ccc(Oc3ccc(OC(F)(F)F)cc3)cc2)c(O)c1I	95	96	3
CCCN(CCC)C(=O)c1cc(-c2cccc(C)c2)nc2ccccc12	86	59	17
COc1ccc(CCNCCCCCCNCCc2ccc(OC)c(OC)c2Cl)c(Cl)c1OC.Cl	96	0	19
COc1cc2nc(NCCc3ccccc3)nc(NCc3ccc(C#N)cc3)c2cc1OC	100	100	52
Cc1ccc(O)c(-c2cc(C(=O)Nc3ccc(S(=O)(=O)N4CCCC(C)C4)cc3)[nH]n2)c1 (stereo unspecified)	96	97	27
Cc1cccc2nc(-c3cccc(-c4ccc(NC(=O)C(C)CN(C)C)cc4)c3)[nH]c12 (stereo unspecified)	100	100	29
CCc1cn2c3c(cc(C(=O)N[C@@H](Cc4ccccc4)[C@H](O)CNC4CCOCC4)cc13)N(C(C)C)S(=O)(=O)CC2.O=CO	98	99	0
